miR122 inh: miR-122 suppressors via Renilla sensor increase, primary screen, cell-based, Huh7 psiCHECK-miR122, Renilla luciferase, single point; actives 0.14% (n = 340,000); AID 623901, 2012; 48 h; activation, % at 12.5 µM;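 active = mean activation of 30% or more, with every replicate also reaching 30%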;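 note: 0% = median of neutral control wells and 100% = median of positive control wells; higher luciferase signal means stronger suppression of miR-122 activity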
* hit, by the source's call. This is one part of a sample in which hits are shown more often than they occur.

SMILES	miR122 inh
CCCN(C)C[C@@H]1Oc2cc(-c3ccc(OC)cc3)ccc2S(=O)(=O)N([C@@H](C)CO)C[C@@H]1C	-3
COc1ccc(NC(=O)N(C)C[C@H]2Oc3ncc(C4=CCCC4)cc3C(=O)N([C@H](C)CO)C[C@H]2C)cc1	6
CO[C@H]1CN(C)C(=O)c2ccc(NC(=O)Nc3ccc(Cl)c(Cl)c3)cc2OC[C@H](C)NC[C@@H]1C	-11
Cc1ccc(-c2cc(C(=O)NCCCn3ccnc3)c3ccccc3n2)s1	-123
O=C(OCc1ccccc1Cl)c1ccccc1C(=O)c1ccccc1	-137
Cc1ccc(C)c(S(=O)(=O)Nc2ccc3sc(C)nc3c2)c1	-428
CCOc1ccc(Cl)cc1S(=O)(=O)n1cnc2cc(C)c(C)cc21	-183
COc1ccc(C#Cc2cnc3c(c2)C(=O)N([C@H](C)CO)C[C@@H](C)[C@@H](CN(C)CC2CCOCC2)O3)cc1	6
COc1ccc(C#Cc2ccc3c(c2)O[C@H](CN(C)C(=O)NC2CCCCC2)[C@H](C)CN([C@@H](C)CO)S3(=O)=O)cc1	6
CCCC(=O)Nc1ccc2c(c1)C(=O)N(C)[C@@H]1CC[C@H](CC(=O)NCC(F)(F)F)O[C@H]1CO2	37*
CN1C(=O)c2cc(NC(=O)c3cccc(C(F)(F)F)c3)ccc2OC[C@H]2O[C@H](CC(=O)NCCN3CCCC3)CC[C@H]21	65*
CO[C@H]1CN(C)C(=O)c2cc(NS(=O)(=O)c3ccccc3)ccc2OC[C@H](C)N(C)C[C@H]1C	-1
C[C@@H]1CN([C@H](C)CO)C(=O)c2cc(-c3cncnc3)cnc2O[C@H]1CN(C)Cc1ccc(Oc2ccccc2)cc1	38*
CCCCNC(=O)Nc1nnc(-c2ccc(OCC)cc2)o1	36*
CN1C(=O)c2cc(NC(=O)Cc3cccs3)ccc2OC[C@@H]2O[C@H](CC(=O)NCC3CCCCC3)CC[C@@H]21	-154
CC(C)CC#Cc1cnc2c(c1)C(=O)N([C@H](C)CO)C[C@@H](C)[C@H](CN(C)C(=O)Nc1cc(F)ccc1F)O2	-9
O=C(CCc1ccc(S(=O)(=O)NC2CCCCC2)cc1)N(Cc1ccccc1)Cc1ccccc1	-99
COCC(=O)N(C)C[C@@H]1Oc2ncc(C#Cc3ccncc3)cc2C(=O)N([C@H](C)CO)C[C@@H]1C	0
C[C@@H]1CN([C@@H](C)CO)C(=O)c2cc(-c3cccnc3)cnc2O[C@H]1CN(C)Cc1ccc(Oc2ccccc2)cc1	8
CC(=O)N1CCOc2ccc(S(=O)(=O)Nc3cccc(C)c3)cc21	-130
COc1cccc(CNC(=O)C[C@@H]2CC[C@H]3[C@H](COc4ccc(NC(C)=O)cc4C(=O)N3C)O2)c1	37*
C[C@H](O)C#Cc1ccc2c(c1)O[C@H](CN(C)Cc1cncnc1)[C@H](C)CN([C@H](C)CO)S2(=O)=O	-1
COC(=O)C1CC23C=CCN4CCC5(c6ccccc6NC15C2C)C43 (stereo not drawn)	-148
CCCC#Cc1ccc2c(c1)O[C@H](CN(C)C(=O)NCCC)[C@H](C)CN([C@H](C)CO)S2(=O)=O	1
C[C@@H]1CN([C@H](C)CO)C(=O)c2cc(-c3cncnc3)cnc2O[C@H]1CN(C)Cc1ccc(F)cc1	0
SMILES	miR122 inh
CS(=O)(=O)N1N=C(c2ccc(Cl)cc2)CC1c1cccs1 (stereo not drawn)	-126
CCOc1ccc(NC(=S)N(CCCN2CCCC2)Cc2cccn2Cc2ccc(Cl)cc2)cc1	33*
COc1cccc(-c2nn(-c3ccccc3)cc2CO)c1	34*
CCn1c(=O)c2cc(S(=O)(=O)NC3CCCCC3)ccc2n(CC)c1=O	-98
COc1cccc(N2CCN(c3ncnc4c3[nH]c3ccc(F)cc34)CC2C)c1 (stereo not drawn)	32*
C[C@H](CO)N1C[C@H](C)[C@H](CN(C)S(=O)(=O)c2ccccc2)Oc2ncc(C#CC3(O)CCCC3)cc2C1=O	4
CCC(=O)N1C[C@H](C)[C@@H](OC)CN(C)C(=O)c2ccc(NC(=O)C3CCCCC3)cc2OC[C@H]1C	-2
C[C@H](O)C#Cc1ccc2c(c1)O[C@H](CN(C)C(=O)c1ccncc1)[C@@H](C)CN([C@@H](C)CO)S2(=O)=O	-2
C[C@H](CO)N1C[C@H](C)[C@@H](CN(C)C(=O)c2cnccn2)Oc2ncc(C#Cc3ccccn3)cc2C1=O	-17
CC(C)C(=O)NC(c1cccc([N+](=O)[O-])c1)c1ccc2cccnc2c1O (stereo not drawn)	41*
CCCNC(=O)N(C)C[C@H]1Oc2cc(C#Cc3cccc(F)c3)ccc2S(=O)(=O)N([C@@H](C)CO)C[C@@H]1C	-9
C[C@H]1CN([C@@H](C)CO)S(=O)(=O)c2ccc(C#CC(C)(C)O)cc2O[C@H]1CN(C)CC1CC1	4
CCC(=O)N(C)C[C@@H]1Oc2ncc(C#C[C@H](C)O)cc2C(=O)N([C@H](C)CO)C[C@@H]1C	0
Cc1ccc(-n2ncc(C(=O)Nc3cc(Cl)ccc3C)c2C2CCNCC2)cc1C	36*
C[C@H](CO)N1C[C@H](C)[C@@H](CN(C)C(=O)CN(C)C)Oc2cc(-c3ccccc3)ccc2S1(=O)=O	-3
Cc1ccc(S(=O)(=O)NCCN2CCOCC2)c(C)c1C	-92
C[C@H](CO)N1C[C@H](C)[C@H](CN(C)Cc2ccncc2)Oc2ncc(C#Cc3cccnc3)cc2C1=O	5
C[C@H](O)C#Cc1cnc2c(c1)C(=O)N([C@H](C)CO)C[C@H](C)[C@@H](CN(C)C(=O)CN(C)C)O2	5
C[C@@H]1CN([C@@H](C)CO)C(=O)c2cc(Br)cnc2O[C@@H]1CN(C)Cc1ccc(Oc2ccccc2)cc1	-33
CO[C@H]1CN(C)C(=O)c2cc(NC(=O)Nc3ccc(Cl)c(Cl)c3)ccc2OC[C@H](C)NC[C@H]1C	51*
COc1cccc(NC(=O)N(C)C[C@@H]2Oc3ncc(C#Cc4ccccc4)cc3C(=O)N([C@@H](C)CO)C[C@H]2C)c1	4
C[C@H](CO)N1C[C@H](C)[C@@H](CN(C)Cc2ccccn2)Oc2ncc(C#CCc3ccccc3)cc2C1=O	7
CCOc1ccccc1-c1nc(-c2ccc(C)nc2OC)no1	-130
C[C@@H]1CN([C@@H](C)CO)C(=O)c2cc(C#CC3CCCCC3)cnc2O[C@H]1CN(C)S(=O)(=O)c1cccc(F)c1	45*
C[C@@H]1CN([C@@H](C)CO)S(=O)(=O)c2ccc(-c3ccccc3)cc2O[C@@H]1CN(C)C(=O)CN(C)C	9
CCNC(=O)C[C@H]1CC[C@@H]2[C@@H](COc3ccc(NC(=O)c4cccc(C(F)(F)F)c4)cc3C(=O)N2C)O1	53*
C[C@H](CO)N1C[C@H](C)[C@H](CN(C)CC2CCCC2)Oc2ncc(C#Cc3cccc(F)c3)cc2C1=O	4
C[C@@H]1CN([C@@H](C)CO)S(=O)(=O)c2ccc(-c3ccc(F)cc3)cc2O[C@H]1CN(C)C(=O)C1CCOCC1	-1

Screens (PubChem BioAssay)
